Data on 34 molecules can be found in ChEMBL document CHEMBL1157539, “Thousands of chemical starting points for antimalarial lead identification” (Nature, 2010).

The experiment has as its system Plasmodium falciparum. As to the kind of experiment: GSK_TCMDC: Inhibition of Plasmodium falciparum Dd2 in whole red blood cells, using parasite LDH activity as an index of growth. Test compounds present at 2uM. In kind it is functional.
Molecule `CCc1c[nH]c2c(N3CCCC3=O)cc(C(=O)N[C@@H](Cc3ccccc3)[C@H](O)CNC(C)(C)c3cccc(C(F)(F)F)c3)cc12.O=CO` had an Inhibition of 99%.

On to `COc1ccc2c(=O)c3ccc(OC)cc3[nH]c2c1`, for which the Inhibition was determined as 75%.

`CCOC(=O)C(Oc1ccc2ccccc2c1)C(=O)OCC` returned an Inhibition of 0%.

Turning to `COc1ccc(S(=O)(=O)NC2CCN(c3ccnc4cc(Cl)ccc34)C2)cc1.O=C(O)C(F)(F)F` (centres undefined), the Inhibition is given as 86%.

For the molecule `CC1CN(c2cnn(C/C=C/c3ccc(NC(=O)c4ccc5nonc5c4)cc3)c(=O)c2Cl)CC(C)N1.O=C(O)C(F)(F)F` (centres undefined), the Inhibition came out at 35%.

Molecule `CCOc1ccc(Br)cc1/C=C/C(=O)Nc1ccc2c(c1)CN(C)CCC2.O=C(O)C(F)(F)F` registered an Inhibition of 37%.

Consider `O=C(/C=C/c1ccc(Cl)c(Cl)c1)NCCCCCCN1CCCN(C(=O)Nc2ccc(Cl)c(Cl)c2)CC1`, for which the Inhibition is given as 8%.

`COc1ccc(-c2ccc(NC(=O)c3cccs3)cc2)cc1CN1CCCN(C)CC1.O=C(O)C(F)(F)F` had an Inhibition of 30%.

Molecule `CN1CCCN(Cc2ccc(-c3cccc(NC(=O)c4ccc(C#N)cc4)c3)cc2)CC1.O=C(O)C(F)(F)F` showed an Inhibition of 26%.

On to `Cc1ccc2nc(C)cc(N/N=C/c3ccccc3[N+](=O)[O-])c2c1`, for which the Inhibition was 100%.

In turn, `COc1cc2ncnc(NCCc3ccccc3Cl)c2cc1OC` came in with an Inhibition of 11%.

In the case of `Oc1cc(Nc2ccnc3cc(-c4ccc(CN5CCCCC5)o4)c(Cl)cc23)c(Cl)cc1F`, the Inhibition came to 64%.

Turning to `Cl.OC(c1cc(C(F)(F)F)nc2c(F)cccc12)C1CCCCN1` (centres undefined), the Inhibition came out at 74%.

For `CC(=O)c1ccc(Nc2c(C(N)=O)cnc3cc(-c4c(C)noc4C)ccc23)cc1`, the Inhibition was 44%.

`CC(C)COc1ccc(C(O)C(CN2CCCCC2)c2ccccc2)cc1` (centres undefined) gave an Inhibition of 89%.

On to `Cl.N=C(N)NN=Cc1ccc2ccc3ccccc3c2c1`, for which the Inhibition is 89%.

The molecule `CCn1c(-c2nonc2N)nc2cnc(Oc3cccc(NC(=O)c4ccc(OCCN5CCCCC5)cc4)c3)cc21` had an Inhibition of 7%.

For `Cc1noc(C)c1-c1cccc(CNCc2cccc(-c3cccc(-c4nc5cc(C(F)(F)F)ccc5[nH]4)c3)c2)c1.O=C(O)C(F)(F)F`, the Inhibition is on record as 95%.

`CC(=O)Nc1cccc(C(=O)Nc2ccc(-c3cccc(-c4nc5cc(F)ccc5[nH]4)c3)cc2)c1` displayed an Inhibition of 8%.

In turn, `CCOC(=O)c1ccc(NC(=O)N(Cc2ccc(-c3ccc(CN4CCNCC4)cc3)cc2)C2CCN(Cc3ccccc3)CC2)cc1.O=C(O)C(F)(F)F` gave an Inhibition of 93%.

As to `Cc1cccc2nc(-c3cccc(-c4ccc(CNCc5cnn(-c6ccccc6)n5)cc4)c3)[nH]c12.O=C(O)C(F)(F)F`, the Inhibition is listed as 66%.

In turn, `COc1ccc(-c2ccc(NC(=O)c3cccc(Cl)c3)cc2)cc1CN1CCC(O)CC1.O=C(O)C(F)(F)F` had an Inhibition of 12%.

Consider `CC(C)(CNCc1ccc(C(F)(F)F)cc1)c1nc(-c2ccc(Cl)c(O)c2)c(-c2ccncc2)[nH]1.Cl`, for which the Inhibition is 98%.

`Cc1ccc(F)c(CN2CCC(N3CC(c4ccccc4)(c4ccccc4)OC3=O)CC2)c1Cl` had an Inhibition of 89%.

`COC(=O)c1cc(/C(C)=N/Nc2nc3ccccc3[nH]2)ccc1O`: the Inhibition was found to be 75%.

For the molecule `Cc1cc(N[C@@H](CC(C)C)C(=O)NCc2cccc(F)c2)nc(Nc2ccccc2)n1.O=C(O)C(F)(F)F`, the Inhibition was determined as 76%.

`COc1ccc(Nc2nc(N/N=C/c3ccc(-c4ccc([N+](=O)[O-])cc4)o3)nc(Nc3ccccc3)n2)cc1`: the Inhibition stood at 17%.

On to `N#Cc1cncc(-c2nc3c(N4CCC(N5CCCC5)CC4)cccc3n2CCNCc2ccccc2)c1.O=C(O)C(F)(F)F`, for which the Inhibition was found to be 58%.

Turning to `CCOC(=O)c1ccc(-c2cnc(N)c(-c3nc4cccc(C)c4[nH]3)c2)cc1`, the Inhibition was found to be 79%.

The molecule `Cc1ccc(CNC(=O)[C@H](CCCN)Nc2cc(C)nc(NCC3CCCCC3)n2)cc1.O=C(O)C(F)(F)F` showed an Inhibition of 0%.

For the molecule `CC(C)(C)c1ccc(CN2CCC(CNC(=O)c3cc(-c4ccccc4Cl)cs3)C2)cc1.O=C(O)C(F)(F)F` (centres undefined), the Inhibition is 56%.

For `CCN(CCNc1nc(NCCc2cnc[nH]2)nc(N(CCC#N)Cc2ccccc2)n1)c1cccc(C)c1`, the Inhibition came to 92%.

Take `CC[C@]1(C)C[C@@H](NC(=O)NC(=O)c2ccc(OC)cc2)[C@]2(C)[C@H](C)CC[C@]3(CCC(=O)[C@H]32)[C@@H](C)[C@@H]1OC(=O)NC(=O)c1ccc(OC)cc1`: the Inhibition was 98%.

In turn, `COc1ccc(C2CC(=O)C3=C(C2)NC(C)=C(C(=O)OC(C)C)C3c2c(F)cccc2Cl)cc1OC` (centres undefined) registered an Inhibition of 81%.

As a reminder, the Inhibition is the relative decrease from the control value, in per cent. Higher therefore signals strong suppression.
